# Experimental data published in PubChem BioAssay AID1654 (Sanford-Burnham Center for Chemical Genomics, 2009).
# In all, about 290,000 compounds went through this assay and about 1,500 (0.52%) were called active. The sample holds actives, similar compounds and a random draw of the others, so the mix is not that of the screen. No stated cut-off is given here; in the data, active means inhibition above about 50%; inactive means the rest.
# Target: Dual specificity protein phosphatase 3 (Homo sapiens) (UniProt P51452)
# Sequence (P51452 whole entry, looked up): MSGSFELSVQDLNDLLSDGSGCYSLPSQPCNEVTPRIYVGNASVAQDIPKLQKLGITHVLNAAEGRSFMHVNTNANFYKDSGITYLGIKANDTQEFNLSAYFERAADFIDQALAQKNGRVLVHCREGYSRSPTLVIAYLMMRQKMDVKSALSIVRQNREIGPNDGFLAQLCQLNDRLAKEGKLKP
# Experiment: VHR1 phosphatase inhibitors, primary screen, biochemical, absorbance, uHTS (AID 1654)
# Conditions: recombinant VHR phosphatase, pNPP absorbance, at 13.3 µM, stronger effect = higher value
row,Structure (SMILES),inhibition
1,CC(C)=CCCC1(C)C=Cc2c(ccc3c2[nH]c2cc(O)c(C)cc23)O1 (configuration not stated),16.5% (inactive)
2,CCN(CC)CCCNC(=O)Cn1cnc2sc(C)c(S(=O)(=O)N3CCN(c4ncccn4)CC3)c2c1=O,7.7% (inactive)
3,Cc1cccc2nc(CNc3ccc(F)cc3)cn12,-14.9% (inactive)
4,CC1(C)C2CCC1(CS(=O)(=O)NCCc1c[nH]c3ccccc13)C(=O)C2 (configuration not stated),-8.1% (inactive)
5,CCC(C)c1ccccc1NC(=O)CN(C)CC(=O)Nc1ccccc1SC (configuration not stated),-2.9% (inactive)
6,CC(=O)c1ccc(OC(=O)N2CCOCC2)cc1,1.7% (inactive)
7,CC1CCC2(CC1)NC(=O)N(CC(=O)c1ccc3c(c1)OCO3)C2=O (configuration not stated),5.4% (inactive)
8,COc1ccc(CN(C)C(=O)c2cc(-c3ccc(C)cc3C)nc3ccccc23)c(OC)c1OC,-8.1% (inactive)
9,O=C(O)CC(CC(=O)N1CCOCC1)c1ccccc1 (configuration not stated),-12.8% (inactive)
10,CC(=O)N1CCN(CC(=O)Nc2ccc(C)c(F)c2)CC1,0.1% (inactive)
11,O=C(NCCOc1cccnc1)c1ccc(OC2CCN(Cc3ccccn3)CC2)cc1,18.5% (inactive)
12,CCC(CC)C(=O)N1CCN(c2cccc(C)c2C)CC1,-4.1% (inactive)
13,CCOC(=O)c1c(N)sc(C(C)=O)c1C,17.4% (inactive)
14,CCn1c(=O)c(=O)n(CC)c2cc(S(=O)(=O)N3CCc4ccccc43)ccc21,50.3% (active)
15,CC(=O)c1cccc(NC(=O)C2CCCN(S(=O)(=O)c3cccc4nonc34)C2)c1 (configuration not stated),50.4% (active)
16,CCOC(=O)c1cccc(NC(=O)CCc2nnc3ccc(N4CCOCC4)nn23)c1,10.4% (inactive)
17,Cc1cc(-c2nnc(SCC(=O)Nc3ccc(F)cc3)n2N)n[nH]1,8% (inactive)
18,CCOc1ccc(-n2c(SCC(=O)Nc3ccc(OC)cc3)nc3sc4c(c3c2=O)CCN(C)C4)cc1,5.3% (inactive)
19,CCOc1c(Br)cc(/C=C2\C(=O)N(CCC#N)N=C2C)cc1OC,0.9% (inactive)
20,COC(=O)NNC1=CC(=O)CC(C)(C)C1,1.2% (inactive)
21,CCOc1cc(C)ccc1OCc1nnc(SCC(=O)Nc2cccc(C(=O)O)c2)n1-c1ccccc1,-8.4% (inactive)

row,Structure (SMILES),inhibition
1,O=C1Nc2cc(C(=O)N3CCN(c4ccc(F)cc4)CC3)ccc2NC1CSCc1cccc(F)c1 (configuration not stated),-24.2% (inactive)
2,O=C(COc1ccc(Br)cc1F)NC1CCN(Cc2ccccc2)CC1,4.7% (inactive)
3,CCc1ccc(N2CC(C(=O)N3CCCCCC3)CC2=O)cc1 (configuration not stated),30.7% (inactive)
4,CC(=O)c1ccc(S(=O)(=O)NCc2nnnn2-c2ccccc2)cc1,-9.1% (inactive)
5,Fc1ccc(/C=N/n2c(COc3ccccc3)n[nH]c2=S)cc1,26.3% (inactive)
6,COc1cc(C(=O)N2CCN(C3CCC(C)CC3)CC2)cc(OC)c1OC (configuration not stated),16.6% (inactive)
7,CCN1C(=NCCc2cccnc2)N[C@@H](c2ccccc2)[C@H](C(=O)OC)[C@H]1C,36% (inactive)
8,Cn1c(SCC(=O)NC2CCCCC2)nnc1-c1cc2ccccc2o1,55.6% (active)
9,O=c1c2c(-c3ccccc3)ccnc2[nH]n1-c1ccccc1,55.5% (active)
10,COc1ccc(CCNC(=O)C2CCCN(S(=O)(=O)c3ccc(OC)cc3)C2)cc1 (configuration not stated),-35.9% (inactive)
11,COc1ccc(NC2CCCN(C(=O)c3ccncc3)C2)cc1 (configuration not stated),54.2% (active)
12,COc1cc(C(=O)NCc2ccncc2)cc(Br)c1OCc1ccccc1,50% (active)
13,COc1ccc(S(=O)(=O)N(CC(=O)NCc2ccco2)c2ccc(F)cc2)cc1,-4.2% (inactive)
14,CCOc1ccc2c(c1)c(=O)c(S(=O)(=O)c1ccc(C)cc1)cn2CC,52.5% (active)
15,CC(C)c1ccc2c(c1)c(SC(C)(C)C)c(CC(C)(C)C(=O)O)n2Cc1ccc(Cl)cc1,-1.6% (inactive)
16,COc1cccc(NC(=S)NCCCN2CCOCC2)c1,16.2% (inactive)
17,COc1cc(S(=O)(=O)N2CCN=C2c2ccccc2)ccc1Cl,47.5% (inactive)
18,Cc1cc(C)nc(NS(=O)(=O)c2ccc(N3C(=O)C4CCCCC4C3=O)cc2)n1 (configuration not stated),57.6% (active)
19,Clc1ccc(Nc2ncnc3c2nnn3Cc2ccccc2)cc1,16.3% (inactive)
20,CCn1c(C(O)c2cc(OC)ccc2OC)nc2ccccc21 (configuration not stated),-40.5% (inactive)
21,O=C(COC(=O)C1CC2C=CC1C2)Nc1ccccc1 (configuration not stated),-9.6% (inactive)

row,Structure (SMILES),inhibition
1,CCc1ccc(-c2cc(C)no2)cc1S(=O)(=O)NCCc1ccc(S(N)(=O)=O)cc1,28% (inactive)
2,CN(CC(=O)Nc1ccc(Cl)cc1)C(=O)CNC(=O)c1ccc2ccccc2c1,27.9% (inactive)
3,CCOC(=O)c1cc(S(=O)(=O)NCCc2ccc(OC)c(OC)c2)cn1C,55.6% (active)
4,CCOc1ccc(NC(=S)N2CCC(NC(=O)c3ccccc3)CC2)cc1,20.4% (inactive)
5,CCc1ccc(NC(=O)CN2CCC(C(=O)c3ccc(OC)cc3)CC2)cc1,52% (active)
6,COc1cc(NC(=S)N2CCCC(C)C2)cc(OC)c1OC (configuration not stated),56.3% (active)
7,CNC(=O)COC(=O)c1cc(-c2ccc(OC)cc2)nc2ccccc12,11% (inactive)
8,O=C1CCC(C(=O)N2CCCCO2)CN1Cc1cccc(C(F)(F)F)c1 (configuration not stated),23.9% (inactive)
9,COc1ccc(CCc2nc(-c3cccs3)no2)cc1,-3.6% (inactive)
10,Cc1cc(C)c(S(=O)(=O)c2cc(F)ccc2C)c(=O)[nH]1,56.9% (active)
11,C=CCN1C(=NC(=O)COc2ccccc2)SC2CS(=O)(=O)CC21 (configuration not stated),19% (inactive)
12,CN(C)CCCn1c(SCc2ccc(Cl)cc2)nnc1-c1ccncc1,24% (inactive)
13,COc1ccc(Nc2cc(=O)oc3ccccc23)cc1,11.9% (inactive)
14,CCN1CCN(C2CCCCC2NS(=O)(=O)c2ccc(Cl)cc2)CC1 (configuration not stated),11.4% (inactive)
15,COc1ccc(N2CCN(C(C)=C3C(=O)c4ccccc4C3=O)CC2)cc1,30.2% (inactive)
16,Cc1ccc2c(c1)N(CC(=O)N1CCCC(C)C1)C(=O)CO2 (configuration not stated),7.4% (inactive)
17,COc1ccc(OC)c(NC(=O)C2CCCN2S(=O)(=O)c2cccc3nsnc23)c1 (configuration not stated),19% (inactive)
18,O=C(/C=C/Nc1ccc(S(=O)(=O)Nc2cnc3ccccc3n2)cc1)c1cccnc1,16.5% (inactive)
19,CSc1ncccc1C(=O)OCC(=O)N1CCOCC1,39.8% (inactive)
20,O=c1c(-c2cccc(Cl)c2)c[nH]n1-c1ccccc1,12.5% (inactive)
